# 12-LOX inh: Primary qHTS assay for inhibitors of human arachidonate 12S-lipoxygenase (ALOX12): Round 2; Polyunsaturated fatty acid lipoxygenase ALOX12 (Homo sapiens), P18054; purified 12hLO, xylenol orange hydroperoxide absorbance; Potency, µM (titrated, usually from 108 µM), without a hit: top-dose activity change, negative = inhibition, hits mostly inhibitors; 1.1% of 580,000 active; AID 1671190, 2021; further: on the % scale 0 is the no-effect control and ±100 the full control effect
#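 Purified human 12hLO (150 nM final) in 25 mM Hepes, 0.01% Triton X-100, pH 7.0 was preincubated 15 min at room temperature with compound. Then 40 uM arachidonic acid was added, 30 min. Hydroperoxide was read by Fe-XO absorbance ratio 573/405 nm.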
# G9a inh: qHTS Assay for Inhibitors of Histone Lysine Methyltransferase G9a | 8.8% of 350,000 active | Potency, µM (titrated, usually from 102 µM), without a hit: at the highest dose activity, negative = inhibition, usual class: inhibitors | G9a H3K9 monomethylation, AlphaScreen, 2 h; further: on the % scale 0 is the no-effect control and ±100 the full control effect; nearly all actives have a fitted effect of over 75% in size
#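 Methyltransferase reactions run at room temperature for 2 h (20 nM enzyme, 500 nM biotin-H3K9 peptide, 20 uM SAM) after a 15 min compound preincubation; product detected by AlphaScreen beads and anti-H3K9me1 antibody.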
# PLK1 PBD block: qHTS for Inhibitors of PLK1-PDB (polo-like kinase 1 - polo-box domain): Primary Screen | Potency, µM, without a hit: max response, negative = inhibition, actives largely listed as inhibitors | 2.8% of 360,000 active | Plk1 PBD binding of FITC phosphopeptide, fluorescence polarization | AID 720504, 2013; further: series mostly up to about 57 µM; on the % scale 0 is the no-effect control and ±100 the full control effect; nearly all actives have a fitted effect of over 65% in size
# Target sequence (P53350 whole entry, looked up, the tested form may be a part): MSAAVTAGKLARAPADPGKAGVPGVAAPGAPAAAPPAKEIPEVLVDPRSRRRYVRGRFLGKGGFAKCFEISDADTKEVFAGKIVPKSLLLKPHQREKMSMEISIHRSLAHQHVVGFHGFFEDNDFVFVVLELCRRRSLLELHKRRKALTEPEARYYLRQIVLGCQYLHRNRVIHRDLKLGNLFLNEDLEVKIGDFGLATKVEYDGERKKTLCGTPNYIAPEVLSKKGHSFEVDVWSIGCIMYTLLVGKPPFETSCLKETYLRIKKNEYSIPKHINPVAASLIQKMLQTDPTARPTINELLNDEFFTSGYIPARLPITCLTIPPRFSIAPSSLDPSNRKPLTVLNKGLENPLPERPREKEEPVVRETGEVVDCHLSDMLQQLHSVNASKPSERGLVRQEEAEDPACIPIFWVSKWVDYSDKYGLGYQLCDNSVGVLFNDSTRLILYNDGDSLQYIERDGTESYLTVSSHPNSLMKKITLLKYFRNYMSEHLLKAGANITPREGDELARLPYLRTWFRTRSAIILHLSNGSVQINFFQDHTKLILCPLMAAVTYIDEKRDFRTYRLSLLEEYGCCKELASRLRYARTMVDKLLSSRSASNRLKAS
# BAZ2B block: qHTS Assay for Inhibitors of BAZ2B. Bromodomain adjacent to zinc finger domain protein 2B (Homo sapiens), Q9UIF8. 4.4% of 360,000 active. Potency, µM (highest dose often 114 µM), inactives show at the highest dose activity change, negative = inhibition, hits mostly inhibitors. AlphaScreen BAZ2B-H3K14Ac peptide displacement; further: on the % scale 0 is the no-effect control and ±100 the full control effect; nearly all actives have a fitted effect of over 60% in size
#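 AlphaScreen displacement: compounds (up to 110uM) incubated 30 min at room temperature with a preformed 50 nM BAZ2B/50 nM biotinylated H3K14Ac peptide complex in PBS pH 7.4 with Tween-20. Donor and acceptor beads at 10 ug/mL final added, 20 min light-protected before reading.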
# HP1b binding inh: HTS for Inhibitors of HP1-beta Chromodomain Interactions with Methylated Histone Tails; Chromobox protein homolog 1 (Homo sapiens), P83916; AlphaScreen HP1-beta / biotin-H3K9me3 peptide binding; Potency, µM (series often up to 114 µM), for inactives: top-dose activity change, negative = inhibition, hits mostly inhibitors; 0.56% of 390,000 active; further: nearly all actives have a fitted effect of over 70% in size
#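 Compound inhibition of the preformed complex between 50 nM HP1-beta and 50 nM biotinylated H3K9me3 peptide was read by AlphaScreen. Buffer was PBS pH 7.4 with 0.01% Tween-20. Incubations ran 30 min at room temperature, with 10 ug/mL donor/acceptor beads.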
# JMJD2A Tudor inh: qHTS Assay for Inhibitors of JMJD2A-Tudor Domain; Lysine-specific demethylase 4A (Homo sapiens), O75164; AlphaScreen JMJD2A-Tudor / H3K4me3 peptide binding; Potency, µM (series often up to 114 µM), for inactives: top-dose activity change, negative = inhibition, actives largely listed as inhibitors; 4.4% of 390,000 active; AID 504339, 2011; further: on the % scale 0 is the no-effect control and ±100 the full control effect; nearly all actives have a fitted effect of over 50% in size
# The depositor's hits bear a star; ? = inconclusive; . = not tested or not shown; [ ] = dose if it differs, or a comment. Compounds with a hit are over-represented: about 9% of the library has one in this group of screens. The call rests on the fitted dose curve; in most records, active means well fitted curve in the direction sought with a large enough effect; inconclusive means small, poorly fitted or top-dose-only effect, or another doubt; inactive means no such curve, though single readings can be large; an effect the other way counts as inactive or inconclusive. Potency means the concentration at half of the fitted maximal effect.
SMILES,12-LOX inh,G9a inh,PLK1 PBD block,BAZ2B block,HP1b binding inh,JMJD2A Tudor inh
O=C(C1CC(=O)N(c2ccc(F)cc2)C1)N1CCCCC1 (configuration not stated),-18.3%,-4.7%[59 µM],-11.4%,5.0%,9.8%,3.5%
C=C(C)CCC(C)N1CCC(n2nccc2NC(=O)CCCc2ccccc2)CC1 (configuration not stated),42.0%,79.4µM*,-20.5%,-15.1%,13.8%,-13.2%
Cc1ccc(NC(=O)c2cc(NC(=O)CCCC(=O)O)ccc2Cl)cc1Cl,8.0%,49.3%[0.501 µM],?,-30.6%,-6.6%,19.9%[11.4 µM]
CC(Oc1cccc(Cl)c1)C(=O)Nc1cc(S(=O)(=O)N2CCOCC2)ccc1N1CCCCC1 (configuration not stated),-0.4%,-8.7%,2.0%,-3.5%,15.6%,-7.5%
Cc1cc(C(=O)c2cccs2)c(N)s1,?,39.8µM*,23.8µM*,-55.4%,?,?
CN(C1CCS(=O)(=O)C1)S(=O)C12CC3CC(CC(C3)C1)C2 (configuration not stated),?,11.2µM*,-29.2%,-1.0%,48.9%,-20.4%
CCOC(=O)C1(C)CCCN(C(=O)c2cc(C)on2)C1 (configuration not stated),10.0%,.,5.4%,.,.,.
CCN(CC)C1CCS(=O)(=O)C1 (configuration not stated),0.0%,-1.1%,-22.3%,-3.0%,32.1%,-1.4%
CN1C[C@@H](NC(=O)c2ccccn2)C[C@H]1c1nc(-c2ccc(Cl)cc2)no1,0.5%[176 µM],.,.,.,.,.
CCc1ccc(N2C=C(C(=O)OC)C(c3ccccc3F)C(C#N)=C2N)cc1 (configuration not stated),44.7µM*,.,-0.9%,.,.,.
CC1(C)Cc2nc3sc(C(=O)O)c(N)c3cc2CS1,.,50.1µM*,.,.,.,.
Cc1cccc(CSCc2ccc(C(=O)O)o2)c1,6.1%,48.4%[0.501 µM],23.8µM*,18.4%,?,-26.5%
COc1ccc(/C=N/N=C2/NC(=O)C(CC(=O)O)S2)cc1OCc1ccc(Cl)cc1Cl (configuration not stated),-28.4%,79.4µM*,-18.0%,50.1µM*,-16.6%,?
COCC(=O)N1CCC(Oc2ccc(C(=O)N3C[C@@H](C)O[C@@H](C)C3)cc2)CC1,0.0%,-4.3%,2.7%,0.8%,24.9%,0.7%
COC(=O)c1ccc(C2c3c(oc4ccc(Cl)cc4c3=O)C(=O)N2CCN2CCOCC2)cc1 (configuration not stated),0.0%,20µM*,-14.0%,-10.9%,36.0%,-13.3%
CC(C)CC(=O)[C@@H](O)Cc1ccc(O)cc1,2.0%,.,-3.3%,.,.,.
CN1CCS/C1=C/C=C1\SC(=S)N(CC(=O)O)C1=O,-15.6%,44.7µM*,119.9%,50.1µM*,-4.0%,?
NC(=O)c1ccc(CSc2cccc[n+]2[O-])cc1,-11.0%,.,.,.,.,.
COc1ccc(C)cc1NC(=O)CN1CCN(S(=O)(=O)c2ccc(Cl)cc2)CC1,0.0%,14.1µM*,2.5%,8.6%,16.0%,-6.5%
CCOc1ccc(C(=O)Nc2nnc(C(C)C)s2)cc1OCC,-3.4%,10µM*,-12.1%,3.7%,2.5%,-7.6%
CCOC(=O)c1cc(S(=O)(=O)Nc2ccc(C)cc2Cl)[nH]n1,-7.5%,8.91µM*,.,79.4µM*,13.2%[57 µM],-32.9%
CSc1nsc(SC)c1NC(=O)OCc1ccccc1,-16.1%,39.8µM*,-15.6%,-0.4%,32.5%,-6.6%
CCCOC(c1ccccc1)(c1ccccc1)C(Oc1nc(C)cc(C)n1)C(=O)O (configuration not stated),0.0%,70.8µM*,0.1%,-15.9%,30.7%,-4.0%
O=[N+]([O-])c1ccc(O)c(Nc2c([N+](=O)[O-])ccc3nonc23)c1,?,50.1µM*,-16.7%,50.1µM*,-24.2%[57 µM],?
CN(C)CCNc1ccc2nnn3c4ccc(O)cc4c(=O)c1c23,2.9%,.,-5.2%,.,29.8%,-25.0%
SMILES,12-LOX inh,G9a inh,PLK1 PBD block,BAZ2B block,HP1b binding inh,JMJD2A Tudor inh
Cc1ccc2nc(-c3ccncc3)[nH]c2c1,9.7%,-7.3%,7.6%,?,40.7%,-5.5%
CC(C)c1ccc(CNC(=O)CSCC(=O)Nc2ccc3ccccc3c2)cc1,-24.5%,-43.8%,0.8%,-5.9%,8.3%,-19.0%
C=CCOc1ccc(/C(O)=C2/C(=O)C(=O)N(CCCN3CCOCC3)C2c2ccccc2)cc1 (configuration not stated),-11.0%,.,2.99µM*,.,-7.0%,?
Cc1occc1C(=O)N(C)CC1CCCN(CCc2ccc(Cl)cc2)C1 (configuration not stated),44.7µM*,.,-15.0%,.,.,.
CC(C)(C)c1cc(/C=N/NC(=O)C[n+]2ccccc2)cc(C(C)(C)C)c1O,9.2%,-50.7%,2.6%,50.1µM*,48.4%,56.2µM*
COc1cc(OC)c(NC2=CC(=O)C(=O)c3ccccc32)cc1Cl,?,39.8µM*,-0.4%,?,?,?
c1ccc(-c2ccc(C3=Nn4c(Cn5nnc6ccccc65)nnc4SC3)cc2)cc1,0.0%,8.91µM*,4.74µM*,5.6%[57.1 µM],15.8µM*,?
COc1ccc(Cl)cc1C(=O)Nc1nnn(C)n1,?,11.4%,-15.6%,20.4%,13.8%,-11.4%
CCS(=O)(=O)Nc1cccc(-c2cn3c(n2)SCC3)c1,-0.7%,-16.3%,?,-37.1%,11.8%[57 µM],-5.6%
CCc1ccc(C2NC(=S)NC3=C2C(=O)N(c2ccccc2OC)C(c2ccc(CC)cc2)N3)cc1 (configuration not stated),-1.8%,-43.5%[59 µM],-4.6%,?,17.8%,-22.8%
O=C(Nc1ccc(S(=O)(=O)N2CCCCC2)cc1)c1ccc(=O)[nH]c1,?,14.1µM*,-15.6%,-0.8%,22.4%,-10.4%
Cc1cc(=O)n2[nH]c(COc3ccccc3)nc2n1,6.4%,39.8µM*,1.4%,5.7%,32.2%,2.4%
CCN(CC)c1ccc(NC(=S)NC(=O)c2ccco2)cc1,?,28.2µM*,21.2µM*,17.8µM*,44.7µM*,28.2µM*
